Test [1] in a line: NCI Yeast Anticancer Drug Screen. Data for the rad50 strain (AID 155).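 Also: 0% = growth of vehicle-only cultures of the same strain.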 As to conditions: S. cerevisiae rad50 strain growth inhibition, stronger effect = higher value. A digest of the protocol:
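Relative growth inhibition (compound vs vehicle) was measured in yeast with a defined repair-gene alteration.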

Test [2] is described as follows: NCI Yeast Anticancer Drug Screen. Data for the mec2-1 strain (AID 157). To be noted: S. cerevisiae mec2-1 strain, stronger effect = higher value. A digest of the protocol:
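Each compound was tested on mec2-1 yeast, a strain altered in DNA damage repair or cell cycle control. Growth inhibition is reported relative to vehicle.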

The nature of test [3]: NCI Yeast Anticancer Drug Screen. Data for the sgs1 mgt1 strain (AID 161).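 Also: 0% = growth of cultures given vehicle only.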 As to conditions: S. cerevisiae sgs1 mgt1 strain, stronger effect = higher value. A digest of the protocol:
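Genetically altered yeast, compound exposure, growth inhibition relative to vehicle.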

Test [4] can be described thus: NCI Yeast Anticancer Drug Screen. Data for the cln2 rad14 strain (AID 165).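 Also: 0% = growth equal to vehicle treated cultures.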 As to conditions: S. cerevisiae cln2 rad14 strain, stronger effect = higher value. In outline:
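Test compounds were added to cln2 rad14 yeast cultures; inhibition of growth was then determined by comparison with vehicle treatment.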

A short description of test [5]: NCI Yeast Anticancer Drug Screen. Data for the bub3 strain (AID 167). To be noted: S. cerevisiae bub3 mutant strain, stronger effect = higher value. In outline: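 Screening used yeast with an engineered genetic alteration affecting cell cycle control. Compound-exposed cultures were compared with vehicle cultures, and reduced growth was taken as inhibition.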
Test [6] can be described thus: NCI Yeast Anticancer Drug Screen. Data for the mlh1 rad18 strain (AID 175). To be noted: S. cerevisiae mlh1 rad18 strain growth inhibition, stronger effect = higher value. In outline:
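Inhibition values reflect reduced growth of mutant yeast versus vehicle-treated controls following compound exposure; the mutations affect DNA damage repair.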

Setting [7] is: at 5.0 µM (retest, dose inferred, filed as 0.5).
[8] abbreviates: at 50.0 µM (retest, dose inferred, filed as 5.0).

About 79,000 compounds went through this panel and 15% of them were active in at least one assay; those are over-represented in the sample as a whole. A number with no mark means an inactive call. Active and inactive are the calls of the source. Rule as the data show it: active = growth inhibition above about 70%; inactive = the rest.

For the compound `O=c1[nH][nH]c(=O)c2c1nc(SCc1ccccc1)n2Cc1ccccc1`, the growth inhibition is -3% in test [1] (setting [7]); -4% in test [1] (setting [8]); 8.05% in test [1] (at 50.0 µM); -3% in test [2] (setting [7]); 5% in test [2] (setting [8]); -10.9% in test [2] (at 50.0 µM). Moreover, the growth inhibition in test [3] (setting [7]) was -1%; in test [3] (setting [8]), 2%; in test [3] (at 50.0 µM) it was 1.25%; in test [4] (setting [7]), -3%; in test [4] (setting [8]) it was -4%; in test [4] (at 50.0 µM), 75.8% (active). The growth inhibition in test [5] (setting [7]) is -6%; in test [5] (setting [8]) it was -4%; in test [5] (at 50.0 µM), 2.3%; in test [6] (setting [7]), -2%; in test [6] (setting [8]), 7%; in test [6] (at 50.0 µM), 9.45%.

For `Clc1ccc(Oc2nc(Cl)nc3[nH]ncc23)cc1`, the growth inhibition is 7% in test [1] (setting [7]); 35% in test [1] (setting [8]); 38% in test [1] (at 50.0 µM); 4% in test [2] (setting [7]); 58% in test [2] (setting [8]); 30.6% in test [2] (at 50.0 µM). The growth inhibition is 11% in test [3] (setting [7]); 78% (active) in test [3] (setting [8]); 72.9% (active) in test [3] (at 50.0 µM); 8% in test [4] (setting [7]); 32% in test [4] (setting [8]); -4.85% in test [4] (at 50.0 µM). Further, the growth inhibition in test [5] (setting [7]) is 7%; in test [5] (setting [8]), 37%; in test [5] (at 50.0 µM) it was 18.4%; in test [6] (setting [7]), 10%; in test [6] (setting [8]), 68%; in test [6] (at 50.0 µM) it was 40.1%.

Regarding `NCC(=O)N/N=C/c1ccc([N+](=O)[O-])o1`, the growth inhibition in test [1] (setting [7]) was 10%; in test [1] (setting [8]), 24%; in test [1] (at 50.0 µM), 5.1%; in test [2] (setting [7]), 4%; in test [2] (setting [8]), 17%; in test [2] (at 50.0 µM), 44.3%. The growth inhibition is 0% in test [3] (setting [7]); 15% in test [3] (setting [8]); 73.2% (active) in test [3] (at 50.0 µM); -1% in test [4] (setting [7]); 5% in test [4] (setting [8]); 27.6% in test [4] (at 50.0 µM). Besides, the growth inhibition in test [5] (setting [7]) was 2%; in test [5] (setting [8]), 11%; in test [5] (at 50.0 µM) it was 37.2%; in test [6] (setting [7]) it was 8%; in test [6] (setting [8]) it was 30%; in test [6] (at 50.0 µM), 20.4%.

Consider `C=C1C(=O)OC2/C=C(\C(=O)O)CC/C=C(\C)CC(OC(=O)/C=C(\C)CC)C12` (configuration not stated), for which the growth inhibition is -1% in test [1] (setting [7]); 79% (active) in test [1] (setting [8]); 94% (active) in test [1] (at 50.0 µM); -5% in test [2] (setting [7]); 79% (active) in test [2] (setting [8]); 68.2% in test [2] (at 50.0 µM). Besides, the growth inhibition in test [3] (setting [7]) was -1%; in test [3] (setting [8]), 79% (active); in test [3] (at 50.0 µM), 77.1% (active); in test [4] (setting [7]), -19%; in test [4] (setting [8]), 69%; in test [4] (at 50.0 µM), 69.8%. Besides, the growth inhibition in test [5] (setting [7]) is -7%; in test [5] (setting [8]), 84% (active); in test [5] (at 50.0 µM), 84.2% (active); in test [6] (setting [7]), -4%; in test [6] (setting [8]), 93% (active); in test [6] (at 50.0 µM) it was 77.1% (active).

For the compound `COC(=O)/N=C/CCC(O)NC(=O)OC` (configuration not stated), the growth inhibition was 1% in test [1] (setting [7]); 1% in test [1] (setting [8]); 40.3% in test [1] (at 50.0 µM); -20% in test [2] (setting [7]); 2% in test [2] (setting [8]); 1.85% in test [2] (at 50.0 µM). The growth inhibition is 2% in test [3] (setting [7]); -2% in test [3] (setting [8]); -3.15% in test [3] (at 50.0 µM); -1% in test [4] (setting [7]); 3% in test [4] (setting [8]); 46.5% in test [4] (at 50.0 µM). Further, the growth inhibition was -2% in test [5] (setting [7]); -3% in test [5] (setting [8]); -18.8% in test [5] (at 50.0 µM); -9% in test [6] (setting [7]); 4% in test [6] (setting [8]); 11.7% in test [6] (at 50.0 µM).

Take `NC(=S)C1CCC(C2CCCCC2)CC1` (configuration not stated): the growth inhibition in test [1] (setting [7]) was 5%; in test [1] (setting [8]), 97% (active); in test [1] (at 50.0 µM) it was 96.5% (active); in test [2] (setting [7]), 14%; in test [2] (setting [8]) it was 96% (active); in test [2] (at 50.0 µM), 94.8% (active). In addition, the growth inhibition was 13% in test [3] (setting [7]); 97% (active) in test [3] (setting [8]); 97.2% (active) in test [3] (at 50.0 µM); -4% in test [4] (setting [7]); 94% (active) in test [4] (setting [8]); 83.5% (active) in test [4] (at 50.0 µM). Further, the growth inhibition in test [5] (setting [7]) is 13%; in test [5] (setting [8]), 97% (active); in test [5] (at 50.0 µM) it was 96.3% (active); in test [6] (setting [7]), 21%; in test [6] (setting [8]), 97% (active); in test [6] (at 50.0 µM), 95.8% (active).

With `C(=C\[P+](c1ccccc1)(c1ccccc1)c1ccccc1)/c1ccccc1`, the growth inhibition was 86% (active) in test [1] (setting [7]); 99% (active) in test [1] (setting [8]); 98.8% (active) in test [1] (at 50.0 µM); 94% (active) in test [2] (setting [7]); 99% (active) in test [2] (setting [8]); 99.7% (active) in test [2] (at 50.0 µM). In addition, the growth inhibition in test [3] (setting [7]) was 80% (active); in test [3] (setting [8]) it was 99% (active); in test [3] (at 50.0 µM), 99.2% (active); in test [4] (setting [7]), 76% (active); in test [4] (setting [8]), 98% (active); in test [4] (at 50.0 µM) it was 98.1% (active). Moreover, the growth inhibition in test [5] (setting [7]) was 85% (active); in test [5] (setting [8]), 98% (active); in test [5] (at 50.0 µM) it was 98.8% (active); in test [6] (setting [7]) it was 91% (active); in test [6] (setting [8]) it was 98% (active); in test [6] (at 50.0 µM), 99.1% (active).

Take `COc1ccc(C2C3=C(CCCC3=O)Oc3cc4c(cc32)OCO4)c(OC)c1` (configuration not stated): the growth inhibition in test [1] (setting [7]) was 17%; in test [1] (setting [8]) it was 92% (active); in test [1] (at 50.0 µM) it was 3.95%; in test [2] (setting [7]) it was -3%; in test [2] (setting [8]) it was 90% (active); in test [2] (at 50.0 µM), 18.8%. In addition, the growth inhibition in test [3] (setting [7]) is 6%; in test [3] (setting [8]), 92% (active); in test [3] (at 50.0 µM) it was -11.7%; in test [4] (setting [7]), 6%; in test [4] (setting [8]), 88% (active); in test [4] (at 50.0 µM), -6.1%. The growth inhibition in test [5] (setting [7]) is 8%; in test [5] (setting [8]) it was 94% (active); in test [5] (at 50.0 µM), 1.05%; in test [6] (setting [7]), 4%; in test [6] (setting [8]), 92% (active); in test [6] (at 50.0 µM), 8.95%.

Turning to `C=CCCCN1C(=O)C2C3c4ccccc4C(C=O)(c4ccccc43)C2C1=O` (configuration not stated), the growth inhibition was 29% in test [1] (setting [7]); 25% in test [1] (setting [8]); 32.1% in test [1] (at 50.0 µM); 8% in test [2] (setting [7]); 20% in test [2] (setting [8]); 30.7% in test [2] (at 50.0 µM). Further, the growth inhibition is 0% in test [3] (setting [7]); 23% in test [3] (setting [8]); 27.9% in test [3] (at 50.0 µM); 16% in test [4] (setting [7]); 12% in test [4] (setting [8]); 29.6% in test [4] (at 50.0 µM). For the same compound, the growth inhibition in test [5] (setting [7]) is 26%; in test [5] (setting [8]), 17%; in test [5] (at 50.0 µM), 4.65%; in test [6] (setting [7]), 27%; in test [6] (setting [8]), 35%; in test [6] (at 50.0 µM) it was 3.25%.

Values taken from PubChem BioAssay (NCI).
